# Laboratory results as given in PubChem BioAssay AID743446 (Broad Institute, 2014).
# Potency and affinity values are given separately. Calls of active or inactive are those of the source. The rule behind the calls is not given here.
# Test: viability loss in HEK293 cells – cell-based, plate reader, cherry-picked samples, cytotoxicity control, dose response (AID 743446)
# Details: active compounds read low; at 26 µM unless noted
row,SMILES,max activity
1,O=C(NCCOc1ccccc1)[C@@H]1CCCN1C(=O)c1cccs1,-12.7% [at 0.05 µM] (inactive)
2,CCCCc1ccc(NC(=O)c2cnccn2)cc1,-14.3% [at 3 µM] (inactive)
3,C[C@H]1CN([C@@H](C)CO)C(=O)c2cccc(NC(=O)NC3CCCCC3)c2O[C@@H]1CN(C)Cc1ccc(C(F)(F)F)cc1,27.3% [at 12 µM] (inactive)
4,c1ccc(-n2ncc3c(N4CCCCC4)ncnc32)cc1,-13.3% [at 3 µM] (inactive)
5,Cc1ccccc1C(=O)Nc1ccc2c(c1)OCCO2,-9.3% [at 0.05 µM] (inactive)
6,CN1CCN(c2ccc(NC(=O)N3CCc4ccccc43)cc2)CC1,17.5% [at 1.6 µM] (inactive)
